About 190 (3.5%) of roughly 5,400 compounds showed an effect of 50% or more. Shown is part of a subset that was picked to be rich in strong results.

The test concerns Vero-E6. The test is described as follows: primary screen, phospholipidosis by LipidTOX staining; higher = more effect of the substance. As to conditions: 10 µM. The procedure, abridged: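 Single-concentration screen at 10 μM, with DMSO 0.1 v/v % and amiodarone 10 μM as controls. Read-out is LipidTOX Red phospholipid staining, which tolerates aldehyde fixation, in Vero-E6 cells.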
In the case of `CC(C)(N)c1cc(C(=O)N[C@@H]2CCc3ccc(OC4=C5CCC(=O)N=C5NC=C4)cc3C2)cc(C(F)(F)F)c1`, the result_ITMP is 28.9%. Under `C[C@H](NC(=O)CCc1nc2ccccc2c(=O)[nH]1)c1ccccc1` [R4A_0003503_001 / SPE_K24283677] stands -1.61%; under `CC(C)c1cc(C(=O)N2Cc3ccc(CN4CCN(C)CC4)cc3C2)c(O)cc1O`, 8.21%. With `COc1cc(OC)cc(N(CCNC(C)C)c2ccc3ncc(-c4cnn(C)c4)nc3c2)c1` the figure was 55.2%.

In the case of `O=C(c1ccc(OCCN2CCCCC2)cc1)c1c(-c2ccc(O)cc2)sc2cc(O)ccc12`, the result_ITMP worked out at 74.6%. Consider `CN1CCN(c2cc(-c3ccccc3)nc(N)n2)CC1`, for which the result_ITMP is 5.46%. For `OC1(c2ccc(Cl)c(C(F)(F)F)c2)CCN(CCCC(c2ccc(F)cc2)c2ccc(F)cc2)CC1`, the result_ITMP turned out to be 36.2%. With `CN[C@@H]1Cc2cccc3nc(O)n(c23)C1` the figure was 5.61%; with `Oc1ccc(OCc2ccccc2)cc1`, -11.6%.

For the compound `CC(NCCC(c1ccccc1)c1ccccc1)c1ccccc1` (stereo not drawn), the result_ITMP is 43.7%. As to `CCC(=O)O[C@@H](OP(=O)(CCCCc1ccccc1)CC(=O)N1C[C@H](C2CCCCC2)C[C@H]1C(=O)[O-])C(C)C` (stereo partly drawn), the result_ITMP is on record as -3.03%.

With `C[C@H](CCC(=O)O)[C@H]1CC[C@H]2[C@@H]3CC[C@@H]4C[C@H](O)CC[C@]4(C)[C@H]3CC[C@]12C`, the result_ITMP worked out at -0.58%. With `COc1ccc(CCN(C)CCCN2CCc3cc(OC)c(OC)cc3CC2=O)cc1OC`, the result_ITMP is -1.11%. `C[C@@H](O)[C@H]1C(=O)N2C(C(=O)[O-])=C(S[C@@H]3CN[C@H](C(=O)Nc4cccc(C(=O)O)c4)C3)[C@H](C)[C@H]12`: the result_ITMP is -0.24%. With `CCN1/C(=C/C(C)=O)Sc2ccc(OC)cc21` the figure was -4.89%; with `CC(CN(C)C)CN1c2ccccc2Sc2ccccc21` (stereo not drawn) [R4A_0005516_001 / SPE_A49225603], 81.1%. Take `OC[C@H]1O[C@@H](O[C@@H]2[C@H](O)[C@@H](O)[C@H](O[C@H]3[C@H](O)[C@@H](O)C(O)O[C@@H]3CO)O[C@@H]2CO)[C@H](O)[C@@H](O)[C@H]1O` (stereo partly drawn): the result_ITMP is 3.95%.

With `CCOc1nc2cccc(C(=O)O)c2n1Cc1ccc(-c2ccccc2-c2nc(=O)o[nH]2)cc1`, the result_ITMP was -0.57%. As for `C[C@]12C=CC(=O)C=C1CCC1C2[C@@H](O)C[C@@]2(C)C1CC[C@]2(O)C(=O)COC(=O)CCC(=O)O` (stereo partly drawn), the result_ITMP is given as -5.57%. In the case of `CCC(=O)O[C@H]1CCC2C3CCC4=CC(=O)CC[C@]4(C)C3CC[C@@]21C` (stereo partly drawn), the result_ITMP was 5.62%.

In the case of `COC1/C=C\OC2(C)Oc3c(C)c(O)c4c(O)c(cc([O-])c4c3C2=O)NC(=O)/C(C)=C\C=C/C(C)C(O)C(C)C(O)C(C)C(OC(C)=O)C1C` (stereo not drawn), the result_ITMP worked out at -0.32%. With `CC1(S(=O)(=O)[O-])CC(=O)c2ccccc2C1=O` (stereo not drawn) the figure was -0.84%; with `Nc1ncnc2c1nc(Br)n2[C@@H]1O[C@@H]2COP(=O)([O-])O[C@H]2[C@H]1O`, 15.8%; with `CC(C)[C@H]1c2ccc(F)cc2CC[C@@]1(CCN(C)CCCc1nc2ccccc2[nH]1)OC(=O)C1CC1`, 68.1%. On to `CCOC(=O)C1CSC(Cc2ccc(OCc3ccc([N+](=O)[O-])cc3)cc2)N1` (stereo not drawn), for which the result_ITMP is -2.45%. For `CC(C)(CO)[C@@H](O)C(=O)NCCC(=O)[O-]`, the result_ITMP is 1.43%. With `O[C@@H]1CCCC[C@H]1N1CCC(c2ccccc2)CC1` (racemic) the figure was -4.38%; with `CC/C(=C(\c1ccc(OCCN(C)C)cc1)c1cccc(O)c1)c1ccccc1`, 77.7%; with `NC1CCN(c2cccc(Cl)n2)CC1`, 6.27%. For `CC[C@@]1(C2O[C@@H](C3O[C@@](O)(CO)[C@H](C)C[C@@H]3C)C[C@@H]2C)CC[C@H]([C@]2(C)CCC3(C[C@H](O)[C@@H](C)[C@@H]([C@H](C)[C@@H](OC)[C@H](C)C(=O)[O-])O3)O2)O1` (stereo partly drawn), the result_ITMP is reported as -2.43%.

In the case of `O=C(O)c1cc(Oc2ccc([N+](=O)[O-])cc2)cc(Oc2ccc([N+](=O)[O-])cc2)c1`, the result_ITMP is recorded as -1.17%.

Regarding `CC(CN(C)C)CN1c2ccccc2Sc2ccccc21` (stereo not drawn) [R4A_0005516_001 / SPE_M58473998], the result_ITMP came out at 17.1%. With `CCCC(CCC)C(=O)[O-]` the figure was -5.85%; with `O=C(O)c1ccc(CN2CCC(CN[C@@H]3C[C@H]3c3ccccc3)CC2)cc1`, -1.25%; with `CCN(CC)CCOc1ccc2c(c1)C(=O)c1cc(OCCN(CC)CC)ccc1-2`, 57.2%. As for `Cc1ncc(NC(=O)c2ccc(CN3CCN(C)CC3)c(C(F)(F)F)c2)cc1Nc1nccc(-c2cccnc2)n1`, the result_ITMP stood at 9.33%. Under `Cc1c(Cl)cccc1S(=O)(=O)Nc1nc(NCCc2ccccc2)nc2c1CN(Cc1ccccc1)CC2` stands -0.11%. `c1ccc(Cn2c(N3CCNCC3)nc3ccccc32)cc1`: the result_ITMP was 51.9%.

As to `O=c1[nH]c2ccccc2n1CCCN1CCN(C(c2ccccc2)c2ccccc2)CC1`, the result_ITMP is 26.4%. With `O=S(=O)(NCCNC/C=C/c1ccc(Br)cc1)c1cccc2cnccc12` the figure was 60.8%; with `CN(C)CCC=C1c2ccccc2CCc2ccccc21`, 39.7%; with `CC(=O)NCCc1c[nH]c2ccccc12`, -3.74%. With `CN1CCCN(C(c2ccccc2)c2ccc(Cl)cc2)CC1` (stereo not drawn) the figure was 82.5%; with `C[C@@H]([C@H](O)c1ccc(O)cc1)N1CCC(Cc2ccccc2)CC1.C[C@H]([C@@H](O)c1ccc(O)cc1)N1CCC(Cc2ccccc2)CC1`, 8.99%; with `O=C(NN1C(=O)[C@@H]2[C@@H]3C=C[C@@H]([C@H]4C[C@@H]34)[C@@H]2C1=O)c1ccc(C(F)(F)F)cc1`, -0.89%. Under `C=C1CC[C@H](O)C/C1=C/C=C1\CCC[C@]2(C)[C@@H]([C@H](C)CCCC(C)(C)O)CC[C@@H]12` stands -0.38%; under `C[C@H](CCC(=O)NCCS(=O)(=O)O)[C@H]1CC[C@H]2[C@@H]3[C@@H](O)C[C@@H]4C[C@H](O)CC[C@]4(C)[C@H]3CC[C@]12C`, 3.34%; under `Clc1ccc(Nc2nnc(Cc3ccncc3)c3ccccc23)cc1`, -1.32%.

The values above are taken from publication PMC13083723 (Patterns, 2026).
